HT1080 IDH1KD tx: kills HT-1080 cells with IDH1 knockdown; HT-1080 IDH1 knockdown viability, ATP luminescence, 48 h; Potency, µM (doses to about 46.1 µM), inactives show at the highest dose activity, negative = toxicity, hits mostly cytotoxic; 360,000 compounds, 2% hits; AID 686971;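 note: potency is the fitted concentration of half-maximal effect; 0% = DMSO wells and -100% = cell-free medium wells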
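Viability of IDH1-knockdown HT-1080 fibrosarcoma cells was assessed by CellTiter-Glo after 48 h at 37 °C with titrated compound; concentration-effect curves were classified by fit quality and response size.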
DT40 TDP1 CPT: growth inhibition of DT40 Tdp1-/-;hTDP1 cells with camptothecin (screen for TDP1 inhibitors); Potency, µM (titrated, usually from 46.2 µM), for inactives: top-dose activity change, negative = growth inhibition, actives largely listed as inhibitors; chicken DT40 Tdp1-/-;hTDP1 cells + 20 nM CPT, ATP luminescence, 48 h; AID 686979; 420,000 compounds, 12% hits; note: potency is the fitted concentration of half-maximal effect; nearly all actives have a fitted effect of over 55% in size
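Chicken DT40 Tdp1-/- cells complemented with human TDP1, 400 cells/well, exposed to compounds plus 20 nM camptothecin for at least 48 h at 37 C; viability read as ATP content by CellTiter-Glo luminescence.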
TDP1 cell noCPT: qHTS for Inhibitors of human tyrosyl-DNA phosphodiesterase 1 (TDP1): qHTS in cells in absence of CPT. DT40 Tdp1-/- hTDP1 cells, no CPT, ATP luminescence, 48 h. Potency, µM (series often up to 46.2 µM), without a hit: top-dose activity change, negative = growth inhibition, usual class: inhibitors. 420,000 compounds, 15% hits. AID 686978, 2013; note: potency is the fitted concentration of half-maximal effect; nearly all actives have a fitted effect of over 55% in size
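Compound effects on proliferation are scored in DT40 Tdp1-/-;hTDP1 cells in the absence of CPT. ATP levels (CellTiter-Glo luminescence) are recorded after a ≥48 hr, 37 °C incubation.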
HT1080-NT tox: kills 2HG-producing HT-1080-NT fibrosarcoma cells. HT-1080-NT fibrosarcoma viability, CellTiter-Glo ATP luminescence, 48 h. Potency, µM (titrated, usually from 46.1 µM), inactives show top-dose activity, negative = less viability, hits mostly cytotoxic. AID 686970. 360,000 compounds, 1.6% hits;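 note: NT is the 2HG producing partner of a matched IDH1 knockdown line; potency is the fitted concentration of half-maximal effect; 0% = DMSO-treated cells and -100% = media-only wells without cells; nearly all actives have a fitted effect of over 55% in size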
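HT-1080-NT fibrosarcoma cells (2HG-overproducing), 750 cells/well in RPMI with 5% FBS, dosed after 2 h and incubated 48 h at 37C. CellTiter-Glo luminescence normalized to DMSO and no-cell wells; concentration-response curves fitted and classed.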
IL1B secr inh: inflammasome signaling inhibition, IL-1 beta readout; THP-1 LPS/ATP IL-1B secretion, AlphaLISA, 16 h; hits give low values; activity change, % at 57.5 µM; 360,000 compounds, 4.7% hits; in the data active = activity change below about -50%; inconclusive = mostly about -30% to -49%
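Secreted IL-1B measured by AlphaLISA bead assay after 16 h compound exposure of THP-1 cells; compounds (final up to 57.5 uM) added 1 h before LPS (250 ng/mL) and ATP (1.25 mM) stimulation; lower signal means less secretion.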
uPA generation: cell surface uPA generation inhibition; cell surface uPA generation assay, qHTS; Potency, µM (highest dose often 38.3 µM), for inactives: at the highest dose activity change, negative = inhibition, hits mostly inhibitors; 330,000 compounds, 0.31% hits; active = well fitted inhibition curve with a large enough effect; inconclusive = small, poorly fitted or top-dose-only effect; inactive = no such curve, though single readings can be large or run the other way; tested in mouse RAW 264.7 cells; note: potency is the fitted concentration of half-maximal effect; nearly all actives have a fitted effect of over 55% in size
* hit, by the source's call; ? = inconclusive; / = not tested or not shown; ! = a repeat was not active. An excerpt weighted towards active compounds, which were near 19% of everything screened. Unless noted, calls come from the whole dose curve; as a rule, active = well fitted curve in the direction sought with a large enough effect; inconclusive = small, poorly fitted or top-dose-only effect, or another doubt; inactive = no such curve, though single readings can be large; an effect the other way counts as inactive or inconclusive. Unless noted, % is set by controls: 0 for no effect and ±100 for the full control effect.

SMILES	HT1080 IDH1KD tx	DT40 TDP1 CPT	TDP1 cell noCPT	HT1080-NT tox	IL1B secr inh	uPA generation
COc1ccccc1N1CCN(C(=O)C(C)N(c2ccc(C)c(C)c2)S(C)(=O)=O)CC1 (configuration not stated)	-2%	15µM*	?	1%	-3	-1%
O=C(c1ccco1)N1CCN(c2ncnc3c2cnn3-c2ccccc2)CC1	-12%	?	29µM*	-7%	0	3%
CCN(CC(=O)Nc1ccc(C(=O)Nc2ccc(OC)cc2)cc1)Cc1nc2ccccc2c(=O)[nH]1	0%	?	23µM*	0%	-9	11%
CC(C)Oc1cc(F)ccc1-c1cc(C(=O)NCc2cccnc2)[nH]n1	-1%	7%	?	3%	-6	/
Clc1cncc(Cl)c1N/N=C/c1ccncc1	?	?	?	-14%	-95*	-8%
Cc1cc(Br)ccc1OCC(=O)NNC(=O)c1cnccn1	?	?	21µM*	-30%	6	?
COC(=O)N1CCCCC1c1cc(C(=O)Nc2cccc3c2CCCC3)no1 (configuration not stated)	9%	?	?	-4%	9	/
Cc1oc2cc([N+](=O)[O-])c(O)c([N+](=O)[O-])c2c1C(=O)c1ccc(Cl)cc1	-22%	23µM*	?	-18%	0	?
O=C(CN1CCOCCOCCOCC1)Nc1ccccc1	-4%	-9%	2%	-11%	-7	2%
Cc1ccc(CNC(=O)c2ccc3c(c2)NC(=O)C(N2CCOCC2)S3)cc1 (configuration not stated)	-31%	?	?	-6%	-77*	3%
Cc1c(CC(=O)NC(C)C)c(=O)oc2cc3c(cc12)CCC(C)(C)O3	0%	21µM*	?	17%	-8	1%
Cc1nn2c(=O)cc(COC(=O)c3cccc(NC(=O)COc4ccccc4C)c3)nc2s1	/	18µM*	21µM*	/	/	/
Cc1cccc(-n2c(O)c(C=NC3CCS(=O)(=O)C3)c3ccccc3c2=O)c1C (configuration not stated)	-9%	5.2µM*	?	-16%	-1	-2%
COc1ccc(NC(=O)CCn2cccn2)cc1OC	/	2%	20%	/	/	/
COc1cc(NCCC(=O)c2cccs2)c(OC)cc1Cl	-11%	3.7µM*	4.6µM*	-7%	-9	2%
CS(=O)(=O)/C(C#N)=C/c1cccn1S(=O)(=O)c1ccccc1	18%	11%	-1%	18%	-2	12%
COC(=O)c1ccc(CNC(=O)COC(=O)/C=C/c2ccc(O)c(OC)c2)cc1	8%	?	?	8%	-68*	-5%
Cc1nc2cc(F)ccc2n1C1CCN(C(=O)c2c(F)cccc2F)CC1	-1%	12µM*	21µM*	-19%	24	0%
Cc1cn([C@H]2C[C@H](O)[C@@H](CCC(=O)NCC(c3ccccc3)c3ccccc3)O2)c(=O)[nH]c1=O	13%	-2%	16%	7%	15	/
COCCCNC(=O)c1c(N)n(/N=C/c2cccs2)c2nc3ccccc3nc12	-1%	18µM*	?	-4%	1	6%
Cc1onc(-c2c(Cl)cccc2Cl)c1C(=O)Nc1ccc(N2CCOCC2)cc1	0%	7%	2%	11%	33	6%
COc1ccc(CC2SC(N)=NC2=O)cc1 (configuration not stated)	5%	22%	3%	7%	2	1%
Cn1c(-c2cccc(Br)c2)cnc1NCc1ccccc1O	?	5%	?	-16%	-69*	-3%
CC(C)(C)S(=O)(=O)/C(C#N)=C/c1cccn1S(=O)(=O)c1ccccc1	15%	-9%	23µM*	9%	22	/
CCCCc1c(C)[nH]c2c(OC)cccc2c1=S	/	-7%	?	/	/	/
SMILES	HT1080 IDH1KD tx	DT40 TDP1 CPT	TDP1 cell noCPT	HT1080-NT tox	IL1B secr inh	uPA generation
COc1ccc(C(CNC(=O)COc2ccc(Br)cc2F)N2CCCC2)cc1 (configuration not stated)	10%	-16%	-26%	10%	?	-1%
COc1ccc(C2CC(=O)c3c([nH]c(C(=O)OC4CCCC4)c3C)C2)cc1OC (configuration not stated)	/	-6%	-13%	/	/	/
Oc1ccccc1C1N=C(c2ccccc2)NC(c2ccccc2)=N1	1%	-16%	2%	9%	-55*	-1%
Cc1cc(Cl)c(OCCOCCN2CCCC(C)C2)c(Br)c1 (configuration not stated)	?	29µM*	16µM*	18µM*	-15	4%
COc1ccc(N2CCN(C(=O)CN(c3ccccc3)S(=O)(=O)c3ccc(OC)cc3)CC2)cc1	-15%	?	21µM*	0%	5	-3%
COCCCOc1cc(C[C@@H](C[C@H](N)[C@@H](O)C[C@H](C(=O)NCC(C)(C)C(N)=O)C(C)C)C(C)C)ccc1OC	/	11%	-5%	/	/	/
CN1CCN(c2ccc(NC(=O)c3ccc(C(F)(F)F)cc3)cn2)CC1	?	-11%	-18%	-1%	?	-8%
COC(=O)c1ccccc1NC(=O)C12CC3CC(C1)CC(n1cnc(Cl)n1)(C3)C2	-1%	21µM*	16µM*	?	?	-1%
COc1ccccc1C(=O)NNC(=O)c1ccc(Br)cc1	19%	-5%	-9%	4%	8	-5%
CCCCCNC(=O)c1ccc2c(c1)nc(C)n2-c1cccc(C)c1	/	15µM*	?	/	/	/
COc1ccc(C)c(NC(=O)NCCc2cnc[nH]2)c1	12%	30%	2%	18%	-4	0%
COc1ccc(NC(=O)N2CC3(CCN(C(=O)c4ccco4)CC3)C2)cc1	/	14%	-1%	/	/	/
COc1ccccc1OC(C)C(=O)Nc1nc(-c2ccc(S(=O)(=O)N3CCOCC3)cc2)cs1 (configuration not stated)	-2%	?	?	2%	0	4%
CCOC(=O)C1CCCN(C(=O)Cn2c(=O)c3cccn3c3cccnc32)C1 (configuration not stated)	3%	3%	9%	6%	17	0%
COc1cc(OC)cc(C(=O)Nc2ccc3c(c2)N(C2CCCC2)C(=O)c2ccccc2S3)c1	/	-16%	?	/	/	/
Cc1cc(C(=O)CSc2cccc[n+]2[O-])c(C)n1-c1ccccc1	-15%	-16%	?	-7%	12	-15%
CCN1C(=O)CC(NCc2ccc(S(N)(=O)=O)cc2)C1=O (configuration not stated)	19%	0%	16%	10%	5	0%

Bioassay records: PubChem BioAssay, National Center for Advancing Translational Sciences (NCATS)
